Assay results taken from PubChem BioAssay AID1159580 (chemical genetic matrix, 2015).
“And” between values parts separate entries of the source, which are not always exact repeats. Equal values may be shown once. About 2,000 (36%) of roughly 5,500 compounds were called active. Not shown: some 18% with an inconclusive outcome. Cut-off read from the data, not from the text of the source: active = normalized growth mostly below about 0.91 (no sharp cut-off); inconclusive = no clear call, values can overlap the other calls; inactive = mostly above about 0.92. Some of the results follow.

Assay: chemical genetic growth profiling, strain panel (AID 1159580);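 note: tested at 20 µM; growth read once vehicle control cultures reached saturation at 30 °C; 1 = growth at the plate median or of vehicle wells; lower values mean less growth of the strain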
Conditions: S. cerevisiae deletion strains, growth OD

Measured: normalized growth

CCN(CC)CCNC(=O)c1cc(S(C)(=O)=O)ccc1OC
inactive: locus YAL013W, strain DEP1, stronger effect = lower value 1 | locus YAL021C, strain ccr4, stronger effect = lower value 0.979 | locus YAL026C, strain drs2, stronger effect = lower value 0.976 | locus YAL030W, strain snc1, stronger effect = lower value 0.955 | locus YAL040C, strain CLN3, stronger effect = lower value 1.05 | locus YBL061C, strain skt5, stronger effect = lower value 0.967 | locus YBR009C, strain hhf1, stronger effect = lower value 0.989 | locus YBR021W, strain FUR4, stronger effect = lower value 1.02 | locus YBR023C, strain chs3, stronger effect = lower value 0.968 | locus YBR171W, strain sec66, stronger effect = lower value 0.955 | locus YBR229C, strain ROT2, stronger effect = lower value 1.01 | locus YBR231C, strain swc5, stronger effect = lower value 0.974 | locus YBR279W, strain paf1, stronger effect = lower value 0.969 | locus YCL011C, strain gbp2, stronger effect = lower value 0.945 | locus YCL016C, strain dcc1, stronger effect = lower value 0.971 | locus YCL029C, strain bik1, stronger effect = lower value 1.01 | locus YCL061C, strain MRC1 (second series), stronger effect = lower value 0.991 | locus YCL061C, strain MRC1, stronger effect = lower value 0.982 | locus YCL069W, strain vba3, stronger effect = lower value 0.984 | locus YCR088W, strain abp1, stronger effect = lower value 0.967 | locus YDL005C, strain med2, stronger effect = lower value 0.972 | locus YDL035C, strain GPR1, stronger effect = lower value 1.02 | locus YDL040C, strain nat1, stronger effect = lower value 0.976 | locus YDL074C, strain BRE1, stronger effect = lower value 1 | locus YDL101C, strain DUN1, stronger effect = lower value 1.01 | locus YDL134C, strain PPH21, stronger effect = lower value 1.02 | locus YDL185W, strain tfp1, stronger effect = lower value 1.01 | locus YDL192W, strain arf1, stronger effect = lower value 1.01 | locus YDR001C, strain nth1, stronger effect = lower value 0.953 | locus YDR069C, strain doa4, stronger effect = lower value 0.974 | locus YDR101C, strain arx1, stronger effect = lower value 0.991 | locus YDR137W, strain rgp1, stronger effect = lower value 0.959 | locus YDR150W, strain NUM1, stronger effect = lower value 1.01 and 0.998 | locus YDR159W, strain sac3, stronger effect = lower value 0.978 | locus YDR162C, strain NBP2, stronger effect = lower value 1.02 | locus YDR195W, strain ref2 0.965 | locus YDR297W, strain sur2, stronger effect = lower value 0.967 | locus YDR318W, strain mcm21, stronger effect = lower value 1.02 | locus YDR334W, strain swr1, stronger effect = lower value 0.937 | locus YDR335W, strain msn5, stronger effect = lower value 0.966 | locus YDR363W, strain ESC2, stronger effect = lower value 0.973 | locus YDR388W, stronger effect = lower value 1.02 | locus YDR392W, strain spt3, stronger effect = lower value 0.902 | locus YDR502C, strain sam2, stronger effect = lower value 1.01 | locus YEL003W, strain gim4, stronger effect = lower value 0.979 | locus YEL037C, strain rad23, stronger effect = lower value 0.971 | locus YEL061C, strain CIN8 (second series), stronger effect = lower value 0.964 | locus YEL061C, strain CIN8, stronger effect = lower value 1.01 | locus YER002W, strain NOP16, stronger effect = lower value 1.01 | locus YER015W, strain faa2, stronger effect = lower value 0.976 | locus YER016W, strain bim1, stronger effect = lower value 0.988 | locus YER110C, stronger effect = lower value 1.01 | locus YER111C, strain swi4, stronger effect = lower value 0.966 | locus YER155C, strain BEM2 (second series), stronger effect = lower value 0.978 | locus YER155C, strain BEM2, stronger effect = lower value 1.01 | locus YER167W, strain BCK2, stronger effect = lower value 1.02 | locus YFR010W, strain ubp6, stronger effect = lower value 0.953 | locus YGL078C, strain dbp3, stronger effect = lower value 1.01 | locus YGL086W, strain mad1, stronger effect = lower value 1 | locus YGL167C, strain pmr1, stronger effect = lower value 0.97 | locus YGL173C, strain kem1, stronger effect = lower value 0.965 | locus YGL227W, strain vid30, stronger effect = lower value 0.97 | locus YGL240W, strain doc1, stronger effect = lower value 0.972 | locus YGL248W, strain PDE1, stronger effect = lower value 1 | locus YGL253W, strain hxk2, stronger effect = lower value 0.987 | locus YGR078C, strain PAC10, stronger effect = lower value 0.998 | locus YGR135W, strain pre9, stronger effect = lower value 1.03 | locus YGR229C, strain SMI1, stronger effect = lower value 0.96 | locus YGR252W, strain gcn5, stronger effect = lower value 0.996 | locus YHR013C, strain ard1, stronger effect = lower value 0.95 | locus YHR027C, strain rpn1, stronger effect = lower value 0.952 | locus YHR030C, strain SLT2, stronger effect = lower value 1.01 and 0.98 | locus YHR079C, strain IRE1 (second series), stronger effect = lower value 1.01 | locus YHR079C, strain IRE1, stronger effect = lower value 0.998 | locus YHR094C, strain hxt1, stronger effect = lower value 1.01 | locus YHR129C, strain ARP1, stronger effect = lower value 1.01 | locus YHR142W, strain chs7, stronger effect = lower value 0.928 | locus YHR200W, strain rpn10, stronger effect = lower value 1.01 | locus YIL066C, strain RNR3, stronger effect = lower value 1.02 | locus YIL073C, strain SPO22, stronger effect = lower value 1.1 | locus YIL125W, strain kgd1, stronger effect = lower value 1.02 | locus YIR030C, strain dcg1, stronger effect = lower value 1.01 | locus YJL092W, strain hpr5, stronger effect = lower value 0.979 | locus YJL095W, strain BCK1 (second series), stronger effect = lower value 0.972 | locus YJL095W, strain BCK1, stronger effect = lower value 0.997 and 0.978 | locus YJL115W, strain asf1, stronger effect = lower value 0.954 | locus YJL129C, strain trk1, stronger effect = lower value 0.986 | locus YJL134W, strain LCB3, stronger effect = lower value 1.01 | locus YJL154C, strain vps35, stronger effect = lower value 0.95 | locus YJL164C, strain tpk1, stronger effect = lower value 0.981 | locus YJL166W, strain qcr8, stronger effect = lower value 0.931 | locus YJL168C, strain set2, stronger effect = lower value 1.01 | locus YJL187C, strain SWE1 (second series), stronger effect = lower value 0.999 | locus YJL187C, strain SWE1, stronger effect = lower value 0.974 | locus YJR043C, strain POL32, stronger effect = lower value 1.01
